Results: PubChem BioAssay (NCATS)
Inconclusive results are not listed. Activity calls are given as the source filed them. Unless noted, calls follow the shape of the dose curve; as a rule, active = well fitted curve in the direction sought with a large enough effect; inconclusive = small, poorly fitted or top-dose-only effect, or another doubt; inactive = no such curve, though single readings can be large; an effect the other way counts as inactive or inconclusive.

Experiments:
[1] = target: Estrogen receptor (Homo sapiens) (UniProt P03372); experiment: qHTS assay for small molecule antagonists of estrogen receptor alpha signaling (AID 588513; active = well fitted curve in the direction sought with a large enough effect in the signal ratio, with a control signal flat, not every such curve was filed as active; the % refers to the signal ratio; also: % is scaled to controls: 0 for no effect and ±100 for the full control effect)
In short: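 Antagonist mode: inhibition of 0.5 nM 17-beta-estradiol-driven beta-lactamase reporter in HEK 293 ER-alpha-UAS-bla cells, 18 h at 37C, CCF4 readout after 2 h at RT. Normalised to estradiol and DMSO; titration fitted to Hill.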

[2] = target: Estrogen receptor (Homo sapiens) (UniProt P03372); experiment: qHTS assay for small molecule agonists of estrogen receptor alpha signaling (AID 588514; calls by dose curve;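 also: 0% = vehicle only and 100% = reference agonist; nearly all actives have a fitted effect of over 70% in size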)
In short: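 Read-out: CCF4 fluorescence from a beta-lactamase reporter in ER-alpha-UAS-bla HEK 293 cells after 18 hrs of compound exposure at 37 C. Normalized to 20 nM 17-beta-estradiol (100%) and DMSO (0%).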

[3] = qHTS assay for small molecule antagonists of peroxisome proliferator-activated receptor delta signaling (AID 588535; active = well fitted inhibition curve with a large enough effect in the signal ratio, with a control signal flat, not every such curve was filed as active; the % refers to the signal ratio;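 as to max response: cells co-treated with a PPAR-delta agonist as stimulator during compound exposure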); details: HEK293T PPARd-UAS-bla, beta-lactamase FRET ratio, 18 h; 460 nm channel
In short: (§1)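 Compounds tested in titration on PPAR-delta-UAS-bla HEK293T cells grown in charcoal/dextran-stripped serum (2%); beta-lactamase activity read via CCF4 emission at 460 and 530 nm.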

[4] = target: Peroxisome proliferator-activated receptor delta (Homo sapiens) (UniProt Q03181); experiment: as above
In short: as §1

[5] = target: Peroxisome proliferator-activated receptor gamma (Homo sapiens) (UniProt P37231); experiment: qHTS assay for small molecule agonists of peroxisome proliferator-activated receptor gamma signaling (AID 588536; active = well fitted curve in the direction sought with a large enough effect in the signal ratio, with a control signal flat, not every such curve was filed as active; the % refers to the signal ratio;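 also: 0% = DMSO basal wells and 100% = rosiglitazone at 2 µM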)
In short: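 Using GeneBLAzer HEK293 cells, response was quantified by CCF4 fluorescence and normalized between basal DMSO (0%) and rosiglitazone 2 uM (100%); curves yielded half-maximal stimulation concentration and efficacy.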

[6] = qHTS assay for small molecule agonists of retinoid X receptor alpha signaling (AID 588544; calls by dose curve;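 as to activation: 0% = DMSO basal wells and 100% = reference agonist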); details: HEK293T RXRa-UAS-bla, beta-lactamase reporter, 18 h; 530 nm emission
[7] = target: Retinoic acid receptor RXR-alpha (Homo sapiens) (UniProt P19793); experiment: as above
[8] = target: Thyroid hormone receptor beta (Homo sapiens) (UniProt P10828); experiment: qHTS assay for small molecule agonists of thyroid hormone receptor beta signaling (AID 588545; calls by dose curve)
In short: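 Agonist activity was read as beta-lactamase CCF4 fluorescence (405 ex, 460/530 em), scaled between DMSO (0%) and 10 nM T3 (100%), then Hill-fitted for EC50 and efficacy. HEK 293 TR-UAS-bla cells in 2% charcoal/dextran FBS medium were exposed 18 h at 37 C.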

[9] = qHTS assay for small molecule antagonists of retinoid X receptor alpha signaling (AID 588546; active = well fitted inhibition curve with a large enough effect in the signal ratio, with a control signal flat, not every such curve was filed as active; the % refers to the signal ratio;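 also: cells stimulated with 9-cis-retinoic acid as agonist; % is scaled to controls: 0 for no effect and ±100 for the full control effect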); details: HEK293T RXRa-UAS-bla, beta-lactamase ratio, antagonist mode; measured here: W530 green channel, cytotoxicity proxy
In short: (§2)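 Beta-lactamase reporter inhibition, read as CCF4 fluorescence ratio (ex 405, em 460/530 nm) after 2 h at RT. HEK293T UAS-bla cells, 2500/well, were stimulated with 9-cis-RA at 500 or 100 nM final alongside test compound for 18 h at 37 C.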

[10] = qHTS assay for small molecule activators of the nuclear factor-kappa B (NF-kB) signaling pathway (AID 651749; active = well fitted activation curve with a large enough effect in the signal ratio; the % refers to the signal ratio; also: series mostly up to about 77 µM; % of control where 0% means no effect); details: NF-kB-bla ME-180 cells, beta-lactamase FRET ratio, 16 h; activation: stronger effect = higher value
In short: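 Beta-lactamase reporter expression, controlled by NF-kB response elements in ME-180 cells, was quantified fluorometrically via FRET disruption; cells at 2,000/well had been incubated with 23 nL test compound for 16 hr.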

[11] = qHTS assay for environmental chemicals that activate the Aryl hydrocarbon Receptor (AhR) signaling pathway (AID 651777); details: 1A2-DRE human hepatoma cells, luciferase, 24 h; activation: stronger effect = higher value; also: % of control where 0% means no effect; nearly all actives have a fitted effect of over 15% in size
In short: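 AhR activation is scored as a rise in luciferase from a stable DRE–CYP1A2 promoter construct in human hepatoma cells. Treatment lasts 24 hr at 37 C; detection uses One-Glo after 30 min at room temperature.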

[12] = target: Peroxisome proliferator-activated receptor alpha (Homo sapiens) (UniProt Q07869); experiment: qHTS assay for small molecule agonists of the peroxisome proliferator-activated receptor alpha (PPARalpha) signaling pathway (AID 651778); details: PathHunter PPARalpha complementation, chemiluminescence, 6 h; max response: stronger effect = higher value; also: % of control where 0% means no effect
In short: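 Cells plated at 2,000/well and held overnight at 37 C, 5% CO2, then compound added by pin tool for 6 hr; after PathHunter detection reagent and 60 min at room temperature, chemiluminescence from enzyme complementation was read.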

[13] = qHTS assay for small molecule agonists of the antioxidant response element (ARE) signaling pathway measured by Nrf2-dependant transcriptional activity (AID 720636; active = well fitted curve in the direction sought with a large enough effect in the repeat runs; an effect the other way counts as inactive or inconclusive;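 also: HepG2 cells with an ARE-driven luciferase reporter; % of control where 0% means no effect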)
In short: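 First, ARE-luc HepG2 cells attached for 6 hr at 37 C in 1% dialyzed FBS medium. Next, compound or DMSO was added and incubated 16 hr. Finally, ONE-Glo reagent was added and luminescence measured after 30 min.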

[14] = qHTS assay for small molecule agonists of the antioxidant response element (ARE) signaling pathway measured by Nrf2-dependant transcriptional activity - cell viability counter screen (AID 720653; active = well fitted curve in the direction sought with a large enough effect in the repeat runs; an effect the other way counts as inactive or inconclusive; also: % is scaled to controls: 0 for no effect and ±100 for the full control effect); details: ARE-bla HepG2 viability, CellTiter-Glo ATP luminescence, 16 h; max response: stronger effect = lower value
In short: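 ARE-bla HepG2 cells (2,000/well) rested 5 hrs at 37C/5% CO2, then exposed to compounds in DMSO for 16 hrs. Viability was read in the same wells as intracellular ATP by luminescence, 30 min at room temperature after reagent addition.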

[15] = qHTS assay for cell viability of HEK293 cells (AID 743288); details: ATP luminescence (CellTiter-Glo), 18 h; max response: stronger effect = lower value; also: % is scaled to controls: 0 for no effect and ±100 for the full control effect; nearly all actives have a fitted effect of over 50% in size
In short: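 Readout is luciferase-coupled ATP content (CellTiter-Glo luminescence, 30 min room temperature) as a measure of metabolically competent cells. Parental HEK293 cells were plated 5 h or more before compound addition, then treated 18 h at 37 C.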

[16] = qHTS assay for cell viability of the p53RE-bla HCT-116 cell line (AID 743292); also: % is scaled to controls: 0 for no effect and ±100 for the full control effect; nearly all actives have a fitted effect of over 55% in size
In short: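 Quantitative high-throughput format: compounds in DMSO were pinned onto p53RE-bla HCT-116 cells (4,000/well) and incubated 16 h at 37 C. Total intracellular ATP, read by CellTiter-Glo luminescence, reflects viable cell number.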

[17] = target: Nuclear receptor subfamily 1 group I member 2 (Rattus norvegicus) (UniProt Q9R1A7); experiment: qHTS assay for small molecule activators of the rat pregnane X receptor (rPXR) signaling pathway (AID 651751; call rule not given here; also: 0% is about no effect); details: rPXR reporter cells, luciferase (One-Glo), 24 h
[18] = qHTS assay for small molecule activators of the human pregnane X receptor (PXR) signaling pathway (AID 720659; call rule not given here; also: 0% is about no effect)
[19] = target: Glucocorticoid receptor (Homo sapiens) (UniProt P04150); experiment: qHTS assay for small molecule antagonists of glucocorticoid receptor signaling (AID 588533; active = well fitted inhibition curve with a large enough effect in the signal ratio, with a control signal flat, not every such curve was filed as active; the % refers to the signal ratio)
In short: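 Antagonist-mode qHTS: compound titrations added to GRE-bla HeLa cells, then dexamethasone 2 nM final; 18 h, 37 C. CCF4 FRET fluorescence normalized to dexamethasone and DMSO; IC50 from Hill fit.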

[20] = target: Retinoic acid receptor RXR-alpha (Homo sapiens) (UniProt P19793); experiment: qHTS assay for small molecule antagonists of retinoid X receptor alpha signaling (AID 588546); details: HEK293T RXRa-UAS-bla, beta-lactamase ratio, antagonist mode;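 also: cells stimulated with 9-cis-retinoic acid as agonist; % is scaled to controls: 0 for no effect and ±100 for the full control effect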
In short: as §2

Sequence of Estrogen receptor (Homo sapiens) (P03372 whole entry, looked up): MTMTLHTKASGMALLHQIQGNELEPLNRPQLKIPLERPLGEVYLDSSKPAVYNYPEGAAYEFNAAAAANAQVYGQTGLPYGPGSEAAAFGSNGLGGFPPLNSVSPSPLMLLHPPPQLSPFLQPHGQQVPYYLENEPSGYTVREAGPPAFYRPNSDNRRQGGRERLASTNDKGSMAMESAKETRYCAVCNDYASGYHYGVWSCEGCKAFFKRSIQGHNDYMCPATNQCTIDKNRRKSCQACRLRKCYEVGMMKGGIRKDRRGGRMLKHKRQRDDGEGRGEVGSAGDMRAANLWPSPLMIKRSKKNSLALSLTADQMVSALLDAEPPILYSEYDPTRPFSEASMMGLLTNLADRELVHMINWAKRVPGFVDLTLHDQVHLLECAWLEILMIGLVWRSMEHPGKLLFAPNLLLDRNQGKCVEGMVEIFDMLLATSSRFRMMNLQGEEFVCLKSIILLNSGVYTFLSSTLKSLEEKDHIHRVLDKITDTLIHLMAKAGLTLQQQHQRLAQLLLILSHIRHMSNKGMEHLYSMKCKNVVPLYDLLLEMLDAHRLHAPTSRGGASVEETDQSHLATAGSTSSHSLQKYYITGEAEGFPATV
Sequence of Peroxisome proliferator-activated receptor delta (Homo sapiens) (Q03181 whole entry, looked up): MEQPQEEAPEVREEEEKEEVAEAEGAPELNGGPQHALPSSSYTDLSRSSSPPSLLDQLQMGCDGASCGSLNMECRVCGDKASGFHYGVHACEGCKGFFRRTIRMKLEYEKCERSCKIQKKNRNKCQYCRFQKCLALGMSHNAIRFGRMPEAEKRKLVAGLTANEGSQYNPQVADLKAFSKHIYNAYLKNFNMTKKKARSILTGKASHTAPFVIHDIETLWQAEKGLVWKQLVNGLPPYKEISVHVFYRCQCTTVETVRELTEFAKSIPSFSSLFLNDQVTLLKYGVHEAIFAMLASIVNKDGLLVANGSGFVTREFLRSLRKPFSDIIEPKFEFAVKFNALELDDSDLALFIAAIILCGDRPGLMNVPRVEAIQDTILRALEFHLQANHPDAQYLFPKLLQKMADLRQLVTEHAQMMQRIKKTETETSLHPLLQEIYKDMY
Sequence of Glucocorticoid receptor (Homo sapiens) (P04150 whole entry, looked up): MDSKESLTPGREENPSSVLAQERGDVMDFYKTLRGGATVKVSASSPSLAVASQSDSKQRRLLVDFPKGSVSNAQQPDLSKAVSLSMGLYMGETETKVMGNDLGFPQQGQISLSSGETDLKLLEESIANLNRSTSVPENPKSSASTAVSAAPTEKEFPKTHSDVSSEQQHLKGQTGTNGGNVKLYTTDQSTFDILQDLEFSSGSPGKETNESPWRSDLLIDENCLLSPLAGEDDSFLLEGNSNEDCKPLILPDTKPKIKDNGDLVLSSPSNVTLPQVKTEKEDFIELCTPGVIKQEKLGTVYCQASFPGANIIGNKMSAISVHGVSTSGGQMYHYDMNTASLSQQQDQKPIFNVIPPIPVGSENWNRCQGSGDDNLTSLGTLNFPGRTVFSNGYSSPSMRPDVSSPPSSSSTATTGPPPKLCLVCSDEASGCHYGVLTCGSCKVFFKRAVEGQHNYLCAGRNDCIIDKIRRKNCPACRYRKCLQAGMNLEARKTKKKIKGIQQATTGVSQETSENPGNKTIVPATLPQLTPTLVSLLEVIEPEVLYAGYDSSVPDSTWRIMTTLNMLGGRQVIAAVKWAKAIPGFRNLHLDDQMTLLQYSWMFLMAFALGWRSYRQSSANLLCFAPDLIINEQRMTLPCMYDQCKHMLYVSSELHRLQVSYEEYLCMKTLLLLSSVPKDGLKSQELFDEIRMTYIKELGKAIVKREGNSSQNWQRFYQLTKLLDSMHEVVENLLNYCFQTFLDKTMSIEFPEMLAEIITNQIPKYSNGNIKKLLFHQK
Sequence of Peroxisome proliferator-activated receptor gamma (Homo sapiens) (P37231 whole entry, looked up): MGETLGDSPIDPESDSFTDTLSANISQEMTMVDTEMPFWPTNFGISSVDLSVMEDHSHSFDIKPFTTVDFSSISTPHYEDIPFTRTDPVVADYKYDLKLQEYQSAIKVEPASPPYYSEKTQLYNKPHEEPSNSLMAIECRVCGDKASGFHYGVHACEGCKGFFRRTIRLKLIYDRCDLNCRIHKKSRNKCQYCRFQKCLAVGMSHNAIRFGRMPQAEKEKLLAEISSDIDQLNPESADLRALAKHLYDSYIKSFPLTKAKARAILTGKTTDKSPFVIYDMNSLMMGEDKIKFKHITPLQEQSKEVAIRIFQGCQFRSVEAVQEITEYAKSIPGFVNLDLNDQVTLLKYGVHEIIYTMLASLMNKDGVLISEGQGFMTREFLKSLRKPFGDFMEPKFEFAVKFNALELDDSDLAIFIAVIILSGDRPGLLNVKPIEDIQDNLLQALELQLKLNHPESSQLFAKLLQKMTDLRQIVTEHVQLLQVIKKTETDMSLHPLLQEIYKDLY
Sequence of Peroxisome proliferator-activated receptor alpha (Homo sapiens) (Q07869 whole entry, looked up): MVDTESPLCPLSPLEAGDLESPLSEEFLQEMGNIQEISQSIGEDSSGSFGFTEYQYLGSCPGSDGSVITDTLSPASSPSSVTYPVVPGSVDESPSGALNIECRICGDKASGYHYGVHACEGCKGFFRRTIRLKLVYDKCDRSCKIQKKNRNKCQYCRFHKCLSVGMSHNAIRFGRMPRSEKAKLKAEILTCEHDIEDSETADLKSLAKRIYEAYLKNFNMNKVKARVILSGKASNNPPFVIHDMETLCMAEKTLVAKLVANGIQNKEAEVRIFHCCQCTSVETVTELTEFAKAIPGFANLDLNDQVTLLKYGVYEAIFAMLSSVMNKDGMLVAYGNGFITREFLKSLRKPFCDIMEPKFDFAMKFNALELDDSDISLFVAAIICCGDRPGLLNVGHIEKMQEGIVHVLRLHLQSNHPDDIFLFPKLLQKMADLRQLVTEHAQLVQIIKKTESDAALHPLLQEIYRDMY
Sequence of Retinoic acid receptor RXR-alpha (Homo sapiens) (P19793 whole entry, looked up): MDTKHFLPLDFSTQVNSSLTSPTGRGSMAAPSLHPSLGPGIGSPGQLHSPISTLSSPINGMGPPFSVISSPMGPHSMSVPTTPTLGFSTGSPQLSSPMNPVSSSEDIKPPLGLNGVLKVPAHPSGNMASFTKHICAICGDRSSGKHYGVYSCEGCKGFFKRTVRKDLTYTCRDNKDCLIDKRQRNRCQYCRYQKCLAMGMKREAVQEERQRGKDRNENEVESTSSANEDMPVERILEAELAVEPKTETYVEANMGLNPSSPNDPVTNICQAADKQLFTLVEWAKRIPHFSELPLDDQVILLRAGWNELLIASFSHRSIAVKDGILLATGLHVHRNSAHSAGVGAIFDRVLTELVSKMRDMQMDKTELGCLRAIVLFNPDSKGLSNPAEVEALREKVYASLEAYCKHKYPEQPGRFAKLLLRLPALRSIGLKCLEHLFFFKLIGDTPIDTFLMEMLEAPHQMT
Sequence of Thyroid hormone receptor beta (Homo sapiens) (P10828 whole entry, looked up): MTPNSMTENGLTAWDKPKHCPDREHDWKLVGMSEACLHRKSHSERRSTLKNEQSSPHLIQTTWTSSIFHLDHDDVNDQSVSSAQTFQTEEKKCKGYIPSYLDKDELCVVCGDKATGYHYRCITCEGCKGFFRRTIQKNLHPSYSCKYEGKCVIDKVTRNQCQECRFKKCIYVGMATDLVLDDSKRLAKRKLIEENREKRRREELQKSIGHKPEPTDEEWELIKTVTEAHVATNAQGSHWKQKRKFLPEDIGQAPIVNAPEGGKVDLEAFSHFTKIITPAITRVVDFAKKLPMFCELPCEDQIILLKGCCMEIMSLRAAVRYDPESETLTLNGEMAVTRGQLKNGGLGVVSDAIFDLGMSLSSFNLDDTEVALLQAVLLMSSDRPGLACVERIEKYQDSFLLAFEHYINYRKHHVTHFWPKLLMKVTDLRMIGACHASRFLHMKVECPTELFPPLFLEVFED
Sequence of Nuclear receptor subfamily 1 group I member 2 (Rattus norvegicus) (Q9R1A7 whole entry, looked up): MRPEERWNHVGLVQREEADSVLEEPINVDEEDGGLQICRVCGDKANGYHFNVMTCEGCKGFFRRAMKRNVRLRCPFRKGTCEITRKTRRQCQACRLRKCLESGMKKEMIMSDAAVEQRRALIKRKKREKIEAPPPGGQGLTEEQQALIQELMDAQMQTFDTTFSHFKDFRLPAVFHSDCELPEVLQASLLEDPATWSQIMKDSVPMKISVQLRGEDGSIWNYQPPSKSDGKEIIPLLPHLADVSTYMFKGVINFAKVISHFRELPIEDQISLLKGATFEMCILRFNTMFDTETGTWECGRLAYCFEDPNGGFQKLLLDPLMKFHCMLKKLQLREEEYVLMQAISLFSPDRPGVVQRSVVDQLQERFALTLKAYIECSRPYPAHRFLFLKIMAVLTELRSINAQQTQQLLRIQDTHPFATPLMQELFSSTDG

CC(C)O.CC(C)O.CC(C)O.CC(C)O.[Ti]
-22.2%: max response [6]
-8.01%: max response [3]
-4.69%: max response [9]
inactive: Potency [1] | Potency [2] | Potency [4] | outcome [5] | Potency [7] | Potency [8] | activation [10] -1.08% | activation [11] 0.139% | max response [12] -0.904% | Potency [13] | max response [14] -1.55% | max response [15] -10.9% | Potency [16] | max response [17] -0.917% | outcome [18]

CCCCCCCOC(=O)c1ccccc1C(=O)OCCCCCCC
-7.26%: max response [3]
inactive: Potency [1] | Potency [2] | Potency [19] | Potency [4] | outcome [5] | Potency [7] | Potency [8] | activation [10] -1.95% | activation [11] -0.336% | max response [12] 0.0123% | Potency [13] | max response [14] 6.19% | max response [15] -8.86% | Potency [16] | max response [17] -1.98% | outcome [18]
-8.81%: max response [9]
-2.68%: max response [6]

CCCCOC(=O)c1ccccc1
-7.9%: max response [6]
0.0882%: max response [3]
inactive: Potency [1] | Potency [2] | Potency [19] | Potency [4] | Potency [7] | max response [20] 3.76% | activation [10] 0.836% | max response [12] -1.04% | Potency [13] | max response [14] 21.3% | max response [15] -6.32% | Potency [16] | max response [17] -2.16% | outcome [18]
-1.79%: max response [9]

CCCCOCC(C)OCC(C)O (centres undefined)
inactive: Potency [1] | Potency [2] | Potency [4] | Potency [7] | Potency [8] | max response [20] -6.81% | activation [10] -0.368% | activation [11] 0.285% | max response [12] -0.312% | Potency [13] | max response [14] 8.96% | max response [15] 0.272% | Potency [16] | max response [17] 2.61% | outcome [18]
-19.2%: max response [3]
-15.5%: max response [9]
-14.7%: max response [6]

CCC(=O)OCCc1ccccc1
20.5%: max response [3]
-6.4%: max response [9]
-7.14%: max response [6]
inactive: Potency [1] | Potency [2] | Potency [19] | Potency [4] | outcome [5] | Potency [7] | Potency [8] | max response [20] 3.85% | activation [10] 1.34% | activation [11] 2.12% | max response [12] -0.0633% | Potency [13] | max response [15] -5.25% | Potency [16] | max response [17] -2.51% | outcome [18]

CCSC(=O)N(CC(C)C)CC(C)C
-7.79%: max response [9]
inactive: Potency [1] | Potency [2] | Potency [4] | outcome [5] | Potency [7] | Potency [8] | activation [10] -0.513% | activation [11] 0.255% | max response [12] -0.436% | Potency [13] | max response [14] -3.63% | max response [15] -1.7% | Potency [16] | max response [17] 2.63% | outcome [18]
-8.61%: max response [6]
-16.2%: max response [3]
